The structures appear in SMILES notation.

Among the data in the supplement of paper PMC10941209 are parasite survival values, retold here.

This experiment has as its system Toxoplasma gondii RH 2F1 tachyzoites (intracellular in HFF). Briefly: parasite survival relative to DMSO control; higher = less antiparasitic activity, active = 20 or less. The conditions noted are these: 1 µM; 72 h. In short, it runs like this:
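Toxoplasma gondii RH-2F1 tachyzoites expressing β-galactosidase (5 × 10^3 per well) were used to infect HFF cells at 5 × 10^3 cells/well in 96-well plates for 3 h in D2 medium. Cells then received compound at 1 μM for 72 h at 37°C in 5% CO2, were lysed for 15 min, and were given CPRG, with absorbance at 570 nm read after 30 min. Survival denotes this signal as a percentage of DMSO-treated infected controls. Each value reflects 2 or more biological replicates.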
With `COc1ccc(SC(=O)N[C@H](CCC(=O)O)C(=O)O)cc1`, the parasite survival is 56.2% (inactive). Take `Cc1cc(CCCOc2c(C)cc(-c3noc(C(F)(F)F)n3)cc2C)on1`: the parasite survival was 67.2% (inactive).

With `O=[N+]([O-])c1ccc2c(CCc3c[nH]c4ccccc34)c[nH]c2c1`, the parasite survival is 43.3% (inactive).

As for `O=S(=O)(Nc1cccc2cccnc12)c1ccccc1`, the parasite survival was 24.5% (inactive). For the compound `OB1OCc2c1ccc(Cl)c2F`, the parasite survival is 77.1% (inactive).

For `CC1(C)Cc2c(C#N)c(SCCc3ccccc3)nc(N3CCOCC3)c2CO1`, the parasite survival was 39.6% (inactive).

In the case of `C[C@H](Cn1cnc2c(N)ncnc21)OCP(=O)(O)O`, the parasite survival was 76.3% (inactive). Take `CCOCc1nc2c(N)nc3ccccc3c2n1CC(C)(C)O`: the parasite survival was 55.5% (inactive).

As for `c1ccc(-c2nnc3c4ccccc4c(N4CCNCC4)nn23)cc1`, the parasite survival was 11.3% (active). `O=C(Nc1ccccc1C(=O)O)c1cccc(Oc2ccccc2)c1`: the parasite survival is 39.4% (inactive). Take `Cc1c(OCC(F)(F)F)ccnc1C[S+]([O-])c1nc2ccccc2[nH]1` (stereo not given): the parasite survival was 45.7% (inactive).

Regarding `CC(=N)N1CC[C@H](SC2=C(C(=O)O)N3C(=O)[C@@H]([C@@H](C)O)[C@H]3C2)C1`, the parasite survival is 53.7% (inactive).

With `Nc1nc(Nc2ccc3nc(-c4ccc(F)cc4)cc(N)c3c2)cc(-c2ccccc2)n1`, the parasite survival is 4.03% (active). The figure for `Clc1ccc(Cn2c(CN3CCCC3)nc3ccccc32)cc1` is 42.2% (inactive); for `COc1c(F)c(F)cc2c(=O)c(C(=O)O)cn(C3CC3)c12` it is 63.8% (inactive); for `Nc1nc(O)c2ncn([C@@H]3O[C@H](CO)[C@@H](O)[C@H]3F)c2n1` it is 75.9% (inactive).

On to `CC(C)(C)c1cc(C(=O)/C(C#N)=N/Nc2cccc(Cl)c2)no1`, for which the parasite survival is 37.6% (inactive).

`CCCCOC(=O)Nc1cc2nc(C3CCCCC3)[nH]c2cc1N(CC)CC`: the parasite survival was 5.06% (active). Turning to `CC(Cc1ccccc1)C(=O)Nc1ccc(Cl)cc1C(=O)O` (stereo not given), the parasite survival was 42% (inactive). Turning to `N#Cc1cc([N+](=O)[O-])ccc1Oc1ccccc1Cl`, the parasite survival was 69% (inactive). Take `NCC(=O)Nc1ccc(-n2nc(C(F)(F)F)cc2-c2ccc3c(ccc4ccccc43)c2)cc1`: the parasite survival is 13.7% (active).

For `Nc1nnc(-c2ccc(Cl)cc2)s1`, the parasite survival is 59.9% (inactive). Take `COc1cc(NS(=O)(=O)c2ccc(C)cc2)c2ncccc2c1`: the parasite survival was 2.97% (active). As to `C/C(=N\NC(=O)C1CC1c1ccccc1)c1ccc(NC(=O)c2ccco2)cc1` (stereo not given), the parasite survival is 47.3% (inactive). On to `CCCCCCC1c2ccc(O)cc2Oc2cc(O)ccc21`, for which the parasite survival was 25.2% (inactive). For `COc1ccccc1NC(=O)c1ccccc1Sc1ccc([N+](=O)[O-])cc1`, the parasite survival was 52% (inactive). As to `CCCCCCCCCN1C[C@@H](O)[C@H](O)[C@@H](O)[C@@H]1CO`, the parasite survival is 56.8% (inactive). In the case of `Nc1nc2c(ncn2COC(CO)CO)c(=O)[nH]1`, the parasite survival is 80% (inactive).

For the compound `OCCC#Cc1nc(-c2ccc(F)cc2)c(-c2ccncc2)n1CCCc1ccccc1`, the parasite survival was 9.3% (active). With `O=C(Nc1ccc(-c2ccccc2)cc1)C1=C(O)C(Cc2ccccc2)OC1=O` (stereo not given), the parasite survival is 54.1% (inactive). On to `O=c1[nH]c(=O)n(Cc2cccc(Oc3ccccc3)c2)cc1Nc1ccccc1`, for which the parasite survival is 60.3% (inactive).

Take `C[C@@H](c1nc(-c2ccc(C#N)cc2)cs1)[C@](O)(Cn1cncn1)c1ccc(F)cc1F`: the parasite survival was 62.9% (inactive). Turning to `O=C(NCc1ccccc1Cl)c1cnc2ccccc2n1`, the parasite survival is 45.6% (inactive). Turning to `COc1ccc(-n2cnc3cc(NCc4ccco4)ccc32)cc1`, the parasite survival was 35% (inactive).

On to `c1cnc(NCc2ccc(CNc3ncccn3)cc2)nc1`, for which the parasite survival was 71.1% (inactive).

Regarding `O=C(Nc1ccccc1)N(Cc1cc(Br)ccc1O)c1ccc(F)cc1`, the parasite survival is 21.3% (inactive). The figure for `CCc1cc(Cc2cnc(N)nc2N)cc2c1N(C)CCC2C` (stereo not given) is 45.2% (inactive); for `Clc1cc(Cl)c2c(c1)CCc1ccccc1C2n1ccnc1` (stereo not given) it is 7.97% (active). Consider `Oc1c(C(Nc2ccccn2)c2ccccc2)ccc2cccnc12` (stereo not given), for which the parasite survival was 23.6% (inactive). Consider `COc1ccc(NS(=O)(=O)c2ccc(Cl)s2)cn1`, for which the parasite survival was 45.1% (inactive).
